Measurements as given in PubChem BioAssay (NCI).
Compounds without any hit were thinned out: in the full panel of roughly 83,000, 20% have a hit.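 For each line, cells grew in 96-well plates with the test compound present at a single concentration for 48 hours.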 Calls of active or inactive are those of the source. How the source made its calls: active means growth percent below 10; inactive means the rest.

Tests used:
Test in all cases: NCI-60 one-dose screen, 48 h (100 = growth as untreated, 0 = no growth, -100 = all killed)
Details in all cases: 10 µM
RPMI-8226 leukemia = test system: RPMI-8226 leukemia
OVCAR-8 ovarian = test system: OVCAR-8 ovarian
OVCAR-5 ovarian = test system: OVCAR-5 ovarian
OVCAR-4 ovarian = test system: OVCAR-4 ovarian
SK-OV-3 ovarian = test system: SK-OV-3 ovarian
IGROV1 ovarian = test system: IGROV1 ovarian
OVCAR-3 ovarian = test system: OVCAR-3 ovarian
HS 578T breast = test system: HS 578T breast
NCI/ADR-RES ovarian = test system: NCI/ADR-RES ovarian
T-47D breast = test system: T-47D breast

Measured: growth

CCCCN(CCCC)c1cc(C(=O)CCCCCN)c2ccccc2n1
inactive: OVCAR-5 ovarian 105% | OVCAR-4 ovarian 100% | SK-OV-3 ovarian 101% | HS 578T breast 96% | NCI/ADR-RES ovarian 71.6% | T-47D breast 92.9%
active: RPMI-8226 leukemia -67.9% | OVCAR-8 ovarian 9.35% | IGROV1 ovarian -73.6% | OVCAR-3 ovarian -96.9%

CSC1=NCCCC1
inactive: RPMI-8226 leukemia 106% | OVCAR-8 ovarian 106% | OVCAR-5 ovarian 112% | OVCAR-4 ovarian 105% | SK-OV-3 ovarian 108% | IGROV1 ovarian 108% | OVCAR-3 ovarian 110% | HS 578T breast 116% | NCI/ADR-RES ovarian 118% | T-47D breast 107%

CC/C(=C(/c1ccc(OCCN(C)C)cc1)c1ccc(OC(=O)CCCCCCCCC(=O)c2c(C)[nH]c(/C=C3\N=C(c4ccc[nH]4)C=C3OC)c2C)cc1)c1ccccc1
inactive: RPMI-8226 leukemia 48.4% | OVCAR-8 ovarian 86.8% | OVCAR-5 ovarian 103% | OVCAR-4 ovarian 61.6% | SK-OV-3 ovarian 80.7% | IGROV1 ovarian 90.3% | OVCAR-3 ovarian 89.6% | HS 578T breast 58.3% | NCI/ADR-RES ovarian 91.8% | T-47D breast 48.3%

CC(C)(Cl)CCC1=C(Cl)C(=O)c2ccccc2C1=O
active: RPMI-8226 leukemia -28.9% | T-47D breast -38.7%
inactive: OVCAR-8 ovarian 68% | OVCAR-5 ovarian 101% | OVCAR-4 ovarian 11.5% | SK-OV-3 ovarian 92.6% | IGROV1 ovarian 39.7% | OVCAR-3 ovarian 22.9% | HS 578T breast 62.6% | NCI/ADR-RES ovarian 62.9%

Cc1ccc(NC(=O)NC2CCCCC2)cc1
inactive: RPMI-8226 leukemia 108% | OVCAR-8 ovarian 106% | OVCAR-5 ovarian 103% | OVCAR-4 ovarian 114% | SK-OV-3 ovarian 95.8% | IGROV1 ovarian 105% | OVCAR-3 ovarian 109% | HS 578T breast 107% | NCI/ADR-RES ovarian 110% | T-47D breast 93.2%

O=C(Nc1ccncc1)C(=O)c1cn(S(=O)(=O)c2ccc(F)cc2)c2ccccc12
inactive: RPMI-8226 leukemia 15.5% | OVCAR-8 ovarian 30% | OVCAR-5 ovarian 72.4% | OVCAR-4 ovarian 66.9% | SK-OV-3 ovarian 91.2% | IGROV1 ovarian 26.8% | HS 578T breast 50.4% | T-47D breast 52.5%
active: OVCAR-3 ovarian -21.9% | NCI/ADR-RES ovarian 2.06%

O=C(Nc1cccc(-n2cc(-c3ccncc3)c(-c3ccc(O)c(Cl)c3)n2)c1)c1ccc(Cl)c(Cl)c1
inactive: RPMI-8226 leukemia 18.1% | OVCAR-8 ovarian 35.7% | OVCAR-5 ovarian 109% | OVCAR-4 ovarian 67% | SK-OV-3 ovarian 80.9% | IGROV1 ovarian 60.7% | OVCAR-3 ovarian 81.7% | HS 578T breast 53.8% | NCI/ADR-RES ovarian 49.6% | T-47D breast 36%

CC(=O)C1CCC2C3CC(F)C4=CC(=O)CCC4(C)C3C(O)CC12C (stereo not given)
inactive: RPMI-8226 leukemia 83.4% | OVCAR-8 ovarian 94.2% | OVCAR-5 ovarian 105% | OVCAR-4 ovarian 98.6% | SK-OV-3 ovarian 83.9% | IGROV1 ovarian 97.2% | OVCAR-3 ovarian 114% | HS 578T breast 122% | NCI/ADR-RES ovarian 94.9% | T-47D breast 119%

CCOC(=O)C(=Cc1ccc(Br)cc1)C(=O)OCC
inactive: SK-OV-3 ovarian 34% | NCI/ADR-RES ovarian 10.6%
active: RPMI-8226 leukemia -34.3% | OVCAR-8 ovarian -22.4% | OVCAR-5 ovarian 5.97% | OVCAR-4 ovarian 0.0605% | IGROV1 ovarian -82.1% | OVCAR-3 ovarian -35.1% | HS 578T breast -16.3% | T-47D breast -16.7%

Cc1ccc(S(=O)(=O)Oc2ccc3c4c(c(=O)oc3c2)CCCCC4)cc1
inactive: RPMI-8226 leukemia 24% | OVCAR-8 ovarian 63.1% | OVCAR-5 ovarian 93.5% | OVCAR-4 ovarian 51.3% | SK-OV-3 ovarian 93.1% | IGROV1 ovarian 82.1% | OVCAR-3 ovarian 75.1% | HS 578T breast 79.7% | NCI/ADR-RES ovarian 53.2% | T-47D breast 33.4%

O=C(Nc1nc(-c2ccccc2Cl)cs1)c1cc(-c2ccc(Cl)cc2)nc2ccc(Cl)cc12
inactive: RPMI-8226 leukemia 14% | OVCAR-5 ovarian 102% | OVCAR-4 ovarian 44% | SK-OV-3 ovarian 82% | IGROV1 ovarian 24.4% | HS 578T breast 14.9% | T-47D breast 64.3%
active: OVCAR-8 ovarian 1.38% | OVCAR-3 ovarian 2.87% | NCI/ADR-RES ovarian 2.23%

Nc1nc(Nc2ccccc2)n[nH]1
inactive: RPMI-8226 leukemia 97% | OVCAR-8 ovarian 98.1% | OVCAR-5 ovarian 103% | OVCAR-4 ovarian 103% | SK-OV-3 ovarian 104% | IGROV1 ovarian 97.7% | OVCAR-3 ovarian 119% | HS 578T breast 119% | NCI/ADR-RES ovarian 96.6% | T-47D breast 91.7%

FC(F)(F)c1ccc2nc(-c3nc(-c4ccccc4)n4ccccc34)[nH]c2c1
active: OVCAR-4 ovarian -3.4%
inactive: RPMI-8226 leukemia 51.6% | OVCAR-8 ovarian 17.3% | OVCAR-5 ovarian 85.6% | SK-OV-3 ovarian 52.8% | IGROV1 ovarian 67.7% | OVCAR-3 ovarian 79.1% | HS 578T breast 103% | NCI/ADR-RES ovarian 44.4% | T-47D breast 48.3%

CCN(CC)CCC(CNc1c(C)cnc2cc(Cl)ccc12)c1ccc(Cl)c(Cl)c1 (stereo not given)
inactive: RPMI-8226 leukemia 24.5% | OVCAR-8 ovarian 65.7% | OVCAR-5 ovarian 58.3% | OVCAR-4 ovarian 63.6% | SK-OV-3 ovarian 84.1% | IGROV1 ovarian 33.2% | OVCAR-3 ovarian 77% | HS 578T breast 72.3% | NCI/ADR-RES ovarian 63.7% | T-47D breast 65.4%
